# Results as given in the supplement of paper PMC6555819.
# Key:
# Experiment in all cases: PBM binding z-score (relative to random genomic background probes); higher = stronger binding; sequences stand for … in GC…GCGATTGACAGCGTAGAATGAAGG
# [1] = test system: PPARg:RXRa DBDmut IVT, anti-RXR (DBD mutation: RXRa K156A/R161A, NR concentration 270 nM, RXRa partner concentration 90 nM)
# Method in brief: (§1)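 For binding z-scores, the reference was random background probes on custom Agilent 4×180K protein-binding microarrays. These arrays were incubated 1 h with ligand-free nuclear receptor dimers in PBS pH 7.4, 2% milk, 0.02% Triton X-100, 1 mM DTT, 0.2 mg/mL BSA and 0.4 mg/ml salmon testes DNA. Fluorescence was scanned after antibody detection of each partner (one per run) and regression-normalized.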
# [2] = test system: PPARg:RXRa IVT, anti-PPARg (NR concentration 270 nM, RXRa partner concentration 90 nM)
# Method in brief: as §1
# [3] = test system: PPARg DBDmut:RXRa IVT, anti-PPARg (DBD mutation: PPARg1 K132A/R137A, NR concentration 270 nM, RXRa partner concentration 90 nM)
# Method in brief: as §1
# [4] = test system: PPARg DBDmut IVT, anti-PPARg (DBD mutation: PPARg1 K132A/R137A, NR concentration 270 nM)
# Method in brief: as §1
# [5] = test system: PPARg homodimer (NR concentration 180 nM)
# Method in brief: as §1
# [6] = test system: PXR:RXRa (NR concentration 270 nM, RXRa partner concentration 90 nM)
# Method in brief: as §1
# [7] = test system: PXR homodimer (NR concentration 270 nM)
# Method in brief: as §1
# [8] = test system: RARa:RXR (NR concentration 270 nM, RXRa partner concentration 90 nM)
# Method in brief: as §1
# [9] = test system: RARa homodimer (NR concentration 270 nM)
# Method in brief: as §1
# [10] = test system: RARb:RXRa (NR concentration 270 nM, RXRa partner concentration 90 nM)
# Method in brief: as §1
Sequence,PBM binding z-score [1],PBM binding z-score [2],PBM binding z-score [3],PBM binding z-score [4],PBM binding z-score [5],PBM binding z-score [6],PBM binding z-score [7],PBM binding z-score [8],PBM binding z-score [9],PBM binding z-score [10]
CGTCCAAGGTGAAAGGTCAGTGAAGAGATGACGG,2.98,5.2,-0.368,-0.702,3.24,4.74,0.474,6.87,1.47,4.62
TCGAGTAGGTTGGTCGGGGCATTCAGCCAACATA,0.51,-0.219,-0.384,-1.1,-0.0818,0.102,-0.155,0.0862,-0.932,0.117
CTCGAAAGGTCGGGTGAGGTGAGTATACGGATAA,0.384,1.74,0.713,0.324,1.4,3.82,0.334,3.01,0.691,3.52
ATCTCTAGGTAAAGTTAGTTCAGTGAATGCAAAT,2.54,2.3,1.03,0.811,1.08,1.65,1.25,1.12,0.947,0.74
TCTCGGAGGACACGAAAGGTCAGGGCTCGACATC,1.91,1.97,0.171,-0.651,2.95,4.44,0.147,4.93,0.454,4.4
AGAACGAGGGCTCGCTGAGTTGATAGCAGAGTAG,-0.0756,-0.495,-1.3,-0.699,-0.792,-0.724,-0.639,-0.678,-1.21,-0.365
CGAACTAGATCAGAACAGGACAGTGAAGGATGAT,0.901,0.144,0.0731,0.309,0.437,-0.412,0.0691,-0.383,0.626,-0.179
CCTCGGAGGACAATAGGAGGTCAGAGCTGCCAGA,-0.0175,0.979,-0.47,-1.32,1.01,1.76,0.364,2.08,-0.149,2.29
TTACCAAGGTGCGCTGAGGTCGTTGATCCAACTC,-0.264,0.111,-0.817,-0.343,-0.175,2.58,1.74,1.4,-0.803,0.681
AGAATGAGGTTATCAAAGATCAGGGAAACGCTTG,2.98,2.51,1.56,0.266,0.544,1.25,0.0151,1.6,0.154,1.33
CGAACTAGGTCATCCAGGAAAGTGAATACATTGA,8.18,8.5,3.43,1.05,1.98,1.58,0.128,2.49,0.697,3.96
CTACCAAGGTGAACGAGGTCGTTGATTACTATTC,2.17,2.89,0.126,-0.713,0.838,3.54,2.67,2.7,0.278,2.3
